Test results as given in PubChem BioAssay (Tox21).
A number with no mark means an inactive call. Activity calls are given as the source filed them. The call rests on the fitted dose curve; in most records, active means well fitted curve in the direction sought with a large enough effect in the repeat runs; inconclusive means weak or mixed curves; inactive means flat fitted curve, though single readings scatter.

Assay: qHTS assay to test for compound auto fluorescence at 535 nm (green) in HEK293 cells (AID 720680)
Conditions: green autofluorescence 485/535 nm; series mostly up to 91.3 µM
Text: U.S. Tox21 Program National Center for Advancing Translational Sciences [NCATS] NIH Chemical Genomics Center [NCGC] U.S. Environmental Protection Agency [EPA] National Institutes of Environmental Health Sciences [NIEHS] National Toxicology Program [NTP] U.S. Food and Drug Administration [FDA] Tox21 Assay Overview: Compound auto fluorescence often interferes with screening of the compound library against various biological targets and signaling pathways. Some of these compounds may have fluorophoric properties. Such properties may interfere with the assay outputs resulting in false positives and/or negatives. To decrease such complications and ensure the compound activities are relevant in terms of biological response, the Tox21 10K compound library was screened for auto fluorescence. From the fluorophores used as reporter signals in our screening assays, the auto fluorescence equivalencies of compounds against three fluorophores have been evaluated: Triamterene, Fluorescein and Rose Bengal sodium for blue, green and red fluorescence, respectively. The fluorescence intensities were measured using Excitation/Emission wavelengths at 405/460nm, 485/535nm and 540/590nm for blue, green and red labels, respectively. This assay includes the green fluorescence data.
Tox21 Assay Protocol Summary: 2,000 HEK293 cells in 5 uL of culture medium containing 10% dialyzed FBS per well were dispensed into black wall/clear bottom 1536-well plates using a Multidrop Combi Dispenser (Thermo Scientific). The assay plates were incubated for 4-5 hr at 37C to allow cell attachment to the well bottom, followed by the transfer of 23 nL compound or DMSO vehicle by a pintool work station (Kalypsys, San Diego, CA). After the assay plates were incubated overnight at 37C and 5% CO2, fluorescence intensities in the assay plates were measured by an Envision (PerkinElmer, Shelton, CT) plate reader using three labels for measuring blue, green and red fluorescence at […] 460, 535 and 590nm respectively.
On the % scale 0 is the no-effect control and ±100 the full control effect.

Row | SMILES | fluorescence, % of fluorescein | outcome
1 | Cc1ccc(S(=O)(=O)NC(=O)NN2CC3CCCC3C2)cc1 (stereo not given) | -0.0141% [at 18.6 µM] | –
2 | CCCCCCCCCCCCCCCC(=O)OC | -0.0119% [at 18.6 µM] | –
3 | O=C[C@@H](O)[C@H](O)[C@H](O)CO | – | inactive
4 | C=CC(=O)OCC[N+](C)(C)C | – | inactive
5 | CCCOc1ccc(C(=O)OCCN(CC)CC)cc1N | – | inactive
6 | CC(=O)SC[C@@H](C)C(=O)N1CCC[C@H]1C(=O)N[C@@H](Cc1ccccc1)C(=O)O | – | inactive
7 | CCCC(=O)CC | – | inactive
8 | C=CCCCCCCCCOC(C)=O | – | inactive
9 | CCCCC(CC)COC(=O)CC#N (stereo not given) | – | inactive
10 | CCCCC(CC)CCC(CC(C)C)OS(=O)(=O)O (stereo not given) | – | inactive
11 | NC(=O)CC[C@@H](N)C(=O)O | – | inactive
12 | COc1ccc2cc(CCC(C)=O)ccc2c1 | -0.0683% [at 18.6 µM] | –
13 | N#Cc1ccccc1C#N | – | inactive
14 | O=P(O)(O)C(O)(Cc1cccnc1)P(=O)(O)O | – | inactive
15 | COc1ccc(Cl)cc1C | – | inactive
16 | CCCCCCCCOCCC#N | – | inactive
17 | CC(C)OC(=O)C(C(=O)OC(C)C)=C1SC=CS1 | – | inactive
18 | O=c1[nH]c(=O)c2cn[nH]c2[nH]1 | – | inactive
19 | CC(=O)OC/C=C(/C)CCC=C(C)C | – | inactive
20 | Nc1ccc(C(=O)NCC(=O)O)cc1 | -0.0255% [at 18.6 µM] | –

Row | SMILES | fluorescence, % of fluorescein | outcome
21 | CC(C)(O)CCCC1=CCC(C=O)CC1 (stereo not given) | – | inactive
22 | C=CCN1CCc2nc(N)sc2CC1 | – | inactive
23 | CN(C)CCC[C@@]1(c2ccc(F)cc2)OCc2cc(C#N)ccc21 | – | inactive
24 | CN(C)c1cc(NC(=O)CNC(C)(C)C)c(O)c2c1C[C@H]1C[C@H]3[C@H](N(C)C)C(=O)C(C(N)=O)=C(O)[C@@]3(O)C(=O)C1=C2O | – | inactive
25 | O=C1Nc2ccccc2C1=O | – | inactive
26 | CCO/C=C1\N=C(c2ccccc2)OC1=O | – | inactive
27 | Cc1cccc(N)n1 | – | inactive
28 | Cc1ccccc1C#N | – | inactive
29 | CC1(C)C(=O)C(C)(C)C1=O | – | inactive
30 | O=C(O)/C=C(\CC(=O)O)C(=O)O | – | inactive
31 | CCCCCCCCCCCC(C)=O | – | inactive
32 | CCCCN1C(=O)c2ccccc2C1=O | – | inactive
33 | Cc1ccccc1OCC(=O)O | – | inactive
34 | COCc1nnc(-c2ccc[n+]([O-])c2)n1-c1c(Cl)c(Cl)cc2[nH]c(=O)c(=O)[nH]c12 | – | inactive
35 | O=C(O)P(=O)(O)O | – | inactive
36 | CC1(C)S[C@@H]2[C@H](NC(=O)Cc3ccccc3)C(=O)N2[C@H]1C(=O)O (tested in a mixture with another compound) | – | inactive
37 | O=C(O)Cc1ccccc1Oc1ccc(Cl)cc1Cl | – | inactive
38 | CCC(=O)OCCOc1ccccc1 | – | inactive
39 | CCN(CC)CC | – | inactive
40 | CC1(C)CC(N)CC(C)(C)N1 | – | inactive
